Measurements from PubChem BioAssay (Tox21).
Results filed as inconclusive are left out. Values without a mark were called inactive. Calls follow the shape of the dose curve; as a rule, active = well fitted cell-killing curve with a large enough effect in the repeat runs; inconclusive = weak or mixed curves, or effect the other way; inactive = flat fitted curve, though single readings scatter.

Assay: qHTS assay to identify small molecule antagonists of the retinoid acid receptor (RAR) signaling pathway - cell viability counter screen (AID 1159551); also: nearly all actives have a fitted effect of over 35% in size
Details: C3RL4 cells viability, ATP luminescence (CellTiter-Glo), 6 h; series mostly up to 92.4 µM; activity change, negative = cytotoxicity: at the top concentration
Text: U.S. Tox21 Program National Center for Advancing Translational Sciences [NCATS] NIH Chemical Genomics Center [NCGC] U.S. Environmental Protection Agency [EPA] National Institutes of Environmental Health Sciences [NIEHS] National Toxicology Program [NTP] U.S. Food and Drug Administration [FDA] Tox21 Assay Overview: All-trans Retinoic acid (atRA) is the potent natural metabolite of retinol and plays an important role in normal embryonic development and maintenance of cellular phenotype in adult animals. atRA is the activating ligand for the retinoic acid receptors (RARs) which form heterodimers with retinoid X receptors (RXRs) on the retinoic acid response element (RARE). Through activation of the RAR/RXRs nuclear receptors, atRA regulates the transcription of a large number of protein-coding genes and regulatory RNAs. Intracellular levels of atRA are controlled by the retinol signaling pathway (RSP) that regulates the biosynthesis and catabolism of atRA to maintain physiological levels. Chemicals that interfere with the RSP can cause abnormal intracellular levels of atRA and therefore are potential developmental toxicants. To assess compounds for the potential adverse effect on embryonic development through interfering with retinol signaling, a cell-based RARE luciferase reporter gene assay was used. C3RL4 cell line (OARSA/CFSAN/FDA, Laurel, MD) was used to screen Tox21 10K compound library for identifying inhibitors of the RSP. Also cytotoxicity was assessed by determining the viability of cells based on the quantitation of ATP.
Tox21 Assay Protocol Summary: C3RL4 cells were seeded at 1,000/well in 4 uL of assay medium into white solid 1,536-well tissue culture plates (Greiner Bio-One North America Inc. Monroe, NC) using a Multidrop Combi (Thermo Scientific, Waltham, MA) dispenser. After incubation at 37 C and 5% CO2 for an overnight, 23 nL of compounds dissolved in DMSO, positive control or DMSO only were transferred by a Pintool station (Kalypsys, San Diego, CA). One ul of 1 uM (final concentration) of Retinol was added right after the compound addition by using a Flying Reagent Dispenser (FRD) (Aurora Discovery, San Diego, CA). After 6 hr incubation at 37 C and 5% CO2, 5 uL of CellTiter-Glo reagent (Promega Corporation, Madison, WI) was added to each assay plate using an FRD. Luminescence was quantified on a ViewLux plate reader (PerkinElmer, Waltham, MA) after 30 min incubation at room temperature.
% is scaled to controls: 0 for no effect and ±100 for the full control effect.

Compound | activity change, negative = cytotoxicity
CCc1ccc(C(=O)C(C)CN2CCCCC2)cc1 (stereo not given) | 0.139% [at 42.5 µM]
O=C(O)c1cc(C(=O)O)c(C(=O)O)cc1C(=O)O | -0.822%
CC(C)CCCCCOC(=O)CS | -0.0091%
O=C(O)c1cc(C(=O)O)cc([N+](=O)[O-])c1 | 0.0245%
CC(COc1ccccc1)NC(C)C(O)c1ccc(O)cc1 (stereo not given) | 2.95% [at 42.5 µM]
CO[C@@H]1COCC[C@@H]1N[C@@H]1CC[C@@](C(=O)N2CCc3ncc(C(F)(F)F)cc3C2)(C(C)C)C1 | -1.43%
Cc1cccc(C)c1NC(=O)CN1CCCC1 | -0.777% [at 42.5 µM]
CCCOC(C)=O | 0.656%
Cc1cc(SC2=C(O)C[C@@](CCc3ccc(N)cc3)(C(C)C)OC2=O)c(C(C)(C)C)cc1CO | 1.79%
CCCc1nc(C)c2c(=O)[nH]c(-c3cc(S(=O)(=O)N4CCN(CC)CC4)ccc3OCC)nn12 | 1.14% [at 42.5 µM]
CCC1=C(C)CN(C(=O)NCCc2ccc(S(=O)(=O)NC(=O)NC3CCC(C)CC3)cc2)C1=O (stereo not given) | 2.72% [at 42.5 µM]
CCCC1CCCC(=O)O1 (stereo not given) | 0.474%
OCC(O)c1ccccc1 (stereo not given) | 2.31%
CC/C=C\CCO | 0.508%
S=c1[nH][nH]c(=S)s1 | -0.144%
C[C@@H](O)[C@H]1C(=O)N2C(C(=O)O)=C(S[C@@H]3CN[C@H](CNS(N)(=O)=O)C3)[C@H](C)[C@H]12 | 4.15% [at 42.5 µM]
Cc1nc(C)c(C)nc1C | 1.1%
CCCCOC(=O)CC#N | -0.105%
CC(C)CCCCCCCOC(=O)c1ccc(C(=O)OCCCCCCCC(C)C)c(C(=O)OCCCCCCCC(C)C)c1 | -0.192%
O=c1[nH]nc(-c2ccc([N+](=O)[O-])o2)o1 | 2.34%

Compound | activity change, negative = cytotoxicity
O=C(Cl)c1cc(Cl)cc(Cl)c1 | -2.03%
CC1=C(C)C(=O)C(CCCCC#CCCCC#CCO)=C(C)C1=O | -2.7% [at 42.5 µM]
O=Cc1ccc(Cl)c([N+](=O)[O-])c1 | -9.24%
O=c1c2ccccc2oc2ccccc12 | 2.82%
CCCN(C1CCN(C(=O)C2CCNCC2)CC1)[C@@H]1CCc2ccc(OC)cc2C1 | 0.0327%
Cc1cc(C)c(C)c(O)c1 | -0.828%
CC1(COc2ccc(CC3SC(=O)NC3=O)cc2)CCCCC1 (stereo not given) | 2.11% [at 42.5 µM]
CCOc1ccc(NC(C)=O)cc1N | 3.5%
c1ccc(CN(Cc2ccccc2)Cc2ccccc2)cc1 | -1.76%
CS(C)=O | 1.27%
COc1ccc(/C=C/S(=O)(=O)NC(=O)c2ccc(C)cc2Cl)cc1 | -0.512%
O=C1CCCN1CCO | -0.81%
CC(C)=CCCC(C)C=O (stereo not given) | -0.33%
CCCCCCCCCCCCN1CCOCC1 | 1.51%
CCCCCCCCS | -0.975%
C[Si](C)(C)O[Si](C)(C)O[Si](C)(C)C | 1.86%
CCCCCCCCCCCC(=O)OCC | 1.17%
C[C@H](CN1CCCC1)C(=O)c1ccc(C(F)(F)F)cc1 | -0.251% [at 42.5 µM]
CCc1cnc(C(=O)O)c(C(=O)O)c1 | 0%
CC(=O)Nc1ccn(C2COC(COC(=O)c3ccccc3)O2)c(=O)n1 (stereo not given) | 4.54% [at 42.5 µM]
